About 79,000 compounds went through this panel and 15% of them were active in at least one assay; those are over-represented in the sample as a whole. The source made the active and inactive calls. Cut-off read from the data, not from the text of the source: active = growth inhibition above about 70%; inactive = the rest.

A short description of the first experiment: NCI Yeast Anticancer Drug Screen. Data for the rad50 strain (AID 155).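 Note: 0% = growth of vehicle-only cultures of the same strain.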 The following applies: S. cerevisiae rad50 strain growth inhibition; at 50.0 µM; stronger effect = higher value. An outline of the steps:
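Yeast carrying a defined DNA repair defect were exposed to test compounds, and growth was compared with vehicle-treated controls to give percent inhibition.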
Consider `CCCc1nc2ccc(C)cc2[nH]1`, for which the growth inhibition was 8.4% (inactive).
The same measure, in the same setting: to `COc1cc(C2C3=C(COC3=O)OC(C)(C)Oc3cc4c(cc32)OCO4)cc(OC)c1O` (stereo not given) belongs 55.7% (inactive).
Still for that read-out and setting: to `O=C(O)C(CCOc1ccccc1)(CCc1ccccc1)C(=O)O` belongs 4.1% (inactive); to `COC(=O)c1c(C(=O)Nc2ccccc2)c(-c2ccccc2)n(NC(N)=O)c1C`, 8.35% (inactive); to `CC(=O)Nc1ccc(/C=C2\SC(=S)N(/C=C3/C(=O)N(c4ccccc4)N=C3C)C2=O)cc1`, 12.6% (inactive).
On the same count and under the same terms, to `CC(=O)N1C(Nc2ccccc2)CCN1c1ccccc1` (stereo not given) belongs -24.2% (inactive); to `COC1OC(CO)C(O)C(NC(=O)OCc2ccccc2)C1O` (stereo not given), 2.6% (inactive).
For `CN=C(N)SCCCSC(N)=NC`, the growth inhibition is 17.6% (inactive).
With `CC(=O)NCS(=O)(=O)O`, the growth inhibition is -25.3% (inactive).
On the same count and under the same terms, to `Cc1ccc(/C=C/c2cc(/C=C/c3ccc(C)cc3)c([N+](=O)[O-])cc2[N+](=O)[O-])cc1` belongs 23.2% (inactive); to `C1=C2CCc3ccc(o3)CCC(=C1)O2`, 7.55% (inactive); to `COc1cc2c(cc1OC)C1=Cc3cc(OC)c(OC)cc3C(C)N1C=C2` (stereo not given), 6.15% (inactive).
Turning to `O=C(O)CC(c1ccccc1)C(CC(=O)O)c1ccccc1.[NH-]C1CCCCC1[NH-].[Pt+2]` (stereo not given), the growth inhibition was 37.2% (inactive).
The same measure, in the same setting: to `Nc1cccc2c(=O)[nH][nH]c(=O)c12` belongs 16.6% (inactive); to `N#C/C(=C/c1ccc[nH]1)C(=O)O`, -11.6% (inactive); to `CCOC(=O)c1ccc(NC(=S)NCc2cccnc2)cc1`, 11.6% (inactive).
The same measure, in the same setting: to `COC1OC(CO)C(O)C1O` (stereo not given) belongs -25% (inactive); to `C=C1C(=O)OC2/C=C(/CO)C3(O)CC(O)C(C)(CC(OC(=O)/C(C)=C/C)C12)O3` (stereo not given), 7.2% (inactive); to `CCOC(=O)C(C(=O)OCC)c1cnc2ccccc2c1Cl`, -0.7% (inactive).
With `CCCCNC(=O)NCCCC`, the growth inhibition is 5.85% (inactive).
The same measure, in the same setting: the value for `CC(C)(O)C#Cc1ccccc1` was -0.85% (inactive).
Take `CC(C)(C)CC(C)(C)c1cc2c(O)c(c1)Cc1cc(C(C)(C)CC(C)(C)C)cc(c1O)Cc1cc(C(C)(C)CC(C)(C)C)cc(c1O)Cc1cc(C(C)(C)CC(C)(C)C)cc(c1O)Cc1cc(C(C)(C)CC(C)(C)C)cc(c1O)C2`: the growth inhibition is 20.5% (inactive).
On the same count and under the same terms, to `Cc1c(Cl)cccc1NC(=O)Nc1ccccc1F` belongs 14.2% (inactive).
The same measure, in the same setting: the value for `CCCC(=O)Oc1ccc(C(C)(C)C)cc1` was 38.7% (inactive); that for `Cc1ccc(NC(=O)Oc2ccccn2)cc1` was -9.7% (inactive); that for `CCNC(=O)NC(=O)C(C)(C)Oc1ccc(Cl)cc1` was -8.4% (inactive).
Still for that read-out and setting: the value for `COc1cc(C(=O)n2ncc(C(C)=O)c2C)cc(OC)c1OC` was -3.75% (inactive).
For `CCCCCCCCCC[C@@H](OC(C)=O)[C@@H]1CC[C@@H]([C@@H]2CC[C@@H]([C@@H](O)CC#C/C=C/CCCCCCC[C@@]3(Sc4ccccc4)C[C@H](C)OC3=O)O2)O1`, the growth inhibition is -27.9% (inactive).
The same measure, in the same setting: the value for `CCOC(=O)CC1NC(=O)CNC1=O` (stereo not given) was -9.2% (inactive); that for `O=[N+]([O-])c1cc2c(c3nonc13)OCCCCO2` was 5.95% (inactive); that for `Cc1cc(Cl)ccc1NC(N)=O` was -5.95% (inactive).
Still for that read-out and setting: to `CCN(CC)CC1CCCCCCCCCCC1=O` (stereo not given) belongs -30.3% (inactive); to `O=C(O)Cc1ccc(N2N=C(c3ccccc3)CC2=O)cc1`, 5.3% (inactive); to `CC(C)(C)[Si](C)(C)OCC1CCC(n2cnc3c(N)ncnc32)O1` (stereo not given), 19.7% (inactive).
On the same count and under the same terms, to `Cc1ccc(S(=O)(=O)/C(C#N)=C\N2CC(=O)NC2=S)cc1` belongs -20.1% (inactive); to `NC(=S)N/C=C\c1nc2ccccc2[nH]c1=O`, -34.4% (inactive); to `COC(=O)C(CC(=O)[C@H]1CC[C@H]2[C@@H]3CC=C4C[C@@H](OC(C)=O)CC[C@]4(C)[C@H]3CC[C@]12C)OC(C)=O` (stereo not given in full), 18.7% (inactive).
For `COc1ccc(/C(=N\NC(=O)C(N)=O)C(c2ccc(OC)cc2)C2(O)C(=O)Nc3c(Cl)cccc32)cc1` (stereo not given), the growth inhibition was -9.45% (inactive).
The same measure, in the same setting: the value for `COc1c2occc2c(Br)c2ccc(=O)oc12` was 13% (inactive); that for `COc1ccc(/C=N/NC(=O)NCCNCCO)cc1` was -16.6% (inactive).

The next experiment is described as follows: NCI Yeast Anticancer Drug Screen. Data for the mec2-1 strain (AID 157). The conditions noted are these: S. cerevisiae mec2-1 strain, at 50.0 µM, stronger effect = higher value. The method in brief: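 mec2-1 yeast strain, carrying an alteration in DNA damage repair or cell cycle control, was exposed to compounds; growth inhibition was measured relative to vehicle-treated controls.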
For the compound `CCCc1nc2ccc(C)cc2[nH]1`, the growth inhibition is -9% (inactive).
As to `COc1cc(C2C3=C(COC3=O)OC(C)(C)Oc3cc4c(cc32)OCO4)cc(OC)c1O` (stereo not given), the growth inhibition was -3.6% (inactive).
For `O=C(O)C(CCOc1ccccc1)(CCc1ccccc1)C(=O)O`, the growth inhibition is -10.8% (inactive).
The same measure, in the same setting: the value for `COC(=O)c1c(C(=O)Nc2ccccc2)c(-c2ccccc2)n(NC(N)=O)c1C` was 3.25% (inactive).
On the same count and under the same terms, to `CC(=O)Nc1ccc(/C=C2\SC(=S)N(/C=C3/C(=O)N(c4ccccc4)N=C3C)C2=O)cc1` belongs -3% (inactive).
Take `CC(=O)N1C(Nc2ccccc2)CCN1c1ccccc1` (stereo not given): the growth inhibition was -31.5% (inactive).
On the same count and under the same terms, to `COC1OC(CO)C(O)C(NC(=O)OCc2ccccc2)C1O` (stereo not given) belongs -1.7% (inactive).
The same measure, in the same setting: the value for `CN=C(N)SCCCSC(N)=NC` was 14% (inactive).
Same read-out and setting: the value for `CC(=O)NCS(=O)(=O)O` was -13.4% (inactive); that for `Cc1ccc(/C=C/c2cc(/C=C/c3ccc(C)cc3)c([N+](=O)[O-])cc2[N+](=O)[O-])cc1` was -15.2% (inactive); that for `C1=C2CCc3ccc(o3)CCC(=C1)O2` was 14.8% (inactive).
For the compound `COc1cc2c(cc1OC)C1=Cc3cc(OC)c(OC)cc3C(C)N1C=C2` (stereo not given), the growth inhibition was -6.3% (inactive).
The same measure, in the same setting: to `O=C(O)CC(c1ccccc1)C(CC(=O)O)c1ccccc1.[NH-]C1CCCCC1[NH-].[Pt+2]` (stereo not given) belongs 7.8% (inactive); to `Nc1cccc2c(=O)[nH][nH]c(=O)c12`, -3.1% (inactive).
On the same count and under the same terms, the value for `N#C/C(=C/c1ccc[nH]1)C(=O)O` was -10.2% (inactive); that for `CCOC(=O)c1ccc(NC(=S)NCc2cccnc2)cc1` was -3.25% (inactive).
Still for that read-out and setting: the value for `COC1OC(CO)C(O)C1O` (stereo not given) was -18.8% (inactive); that for `C=C1C(=O)OC2/C=C(/CO)C3(O)CC(O)C(C)(CC(OC(=O)/C(C)=C/C)C12)O3` (stereo not given) was -13.9% (inactive); that for `CCOC(=O)C(C(=O)OCC)c1cnc2ccccc2c1Cl` was -9.45% (inactive).
On to `CCCCNC(=O)NCCCC`, for which the growth inhibition is 3.6% (inactive).
Same read-out and setting: to `CC(C)(O)C#Cc1ccccc1` belongs -8.2% (inactive); to `CC(C)(C)CC(C)(C)c1cc2c(O)c(c1)Cc1cc(C(C)(C)CC(C)(C)C)cc(c1O)Cc1cc(C(C)(C)CC(C)(C)C)cc(c1O)Cc1cc(C(C)(C)CC(C)(C)C)cc(c1O)Cc1cc(C(C)(C)CC(C)(C)C)cc(c1O)C2`, 33.4% (inactive); to `Cc1c(Cl)cccc1NC(=O)Nc1ccccc1F`, 7.65% (inactive).
On the same count and under the same terms, the value for `CCCC(=O)Oc1ccc(C(C)(C)C)cc1` was 6.75% (inactive); that for `Cc1ccc(NC(=O)Oc2ccccn2)cc1` was -30.5% (inactive); that for `CCNC(=O)NC(=O)C(C)(C)Oc1ccc(Cl)cc1` was 10.4% (inactive).
For the compound `COc1cc(C(=O)n2ncc(C(C)=O)c2C)cc(OC)c1OC`, the growth inhibition was -17.5% (inactive).
The same measure, in the same setting: the value for `CCCCCCCCCC[C@@H](OC(C)=O)[C@@H]1CC[C@@H]([C@@H]2CC[C@@H]([C@@H](O)CC#C/C=C/CCCCCCC[C@@]3(Sc4ccccc4)C[C@H](C)OC3=O)O2)O1` was -8.2% (inactive); that for `CCOC(=O)CC1NC(=O)CNC1=O` (stereo not given) was 2.1% (inactive).
Still for that read-out and setting: the value for `O=[N+]([O-])c1cc2c(c3nonc13)OCCCCO2` was 25.5% (inactive); that for `Cc1cc(Cl)ccc1NC(N)=O` was -20.3% (inactive).
With `CCN(CC)CC1CCCCCCCCCCC1=O` (stereo not given), the growth inhibition is -17.9% (inactive).
On the same count and under the same terms, the value for `O=C(O)Cc1ccc(N2N=C(c3ccccc3)CC2=O)cc1` was -5.05% (inactive); that for `CC(C)(C)[Si](C)(C)OCC1CCC(n2cnc3c(N)ncnc32)O1` (stereo not given) was -3.1% (inactive).
Still for that read-out and setting: to `Cc1ccc(S(=O)(=O)/C(C#N)=C\N2CC(=O)NC2=S)cc1` belongs -21.1% (inactive).
For the compound `NC(=S)N/C=C\c1nc2ccccc2[nH]c1=O`, the growth inhibition is -18.6% (inactive).
On the same count and under the same terms, the value for `COC(=O)C(CC(=O)[C@H]1CC[C@H]2[C@@H]3CC=C4C[C@@H](OC(C)=O)CC[C@]4(C)[C@H]3CC[C@]12C)OC(C)=O` (stereo not given in full) was -6.2% (inactive); that for `COc1ccc(/C(=N\NC(=O)C(N)=O)C(c2ccc(OC)cc2)C2(O)C(=O)Nc3c(Cl)cccc32)cc1` (stereo not given) was -15.4% (inactive); that for `COc1c2occc2c(Br)c2ccc(=O)oc12` was 0.35% (inactive).
The same measure, in the same setting: the value for `COc1ccc(/C=N/NC(=O)NCCNCCO)cc1` was -31.8% (inactive).

The values are drawn from PubChem BioAssay (NCI).
